The text below walks through data of PubChem BioAssay (Tox21).

Inconclusive results are not listed. Where a call stands in place of a potency, no number is given. A number with no mark means an inactive call. The source made the active and inactive calls. Calls come from the whole dose curve; as a rule, active = well fitted cell-killing curve with a large enough effect in the repeat runs; inconclusive = weak or mixed curves, or effect the other way; inactive = flat fitted curve, though single readings scatter. Where a SMILES comes first, the peptide text is derived from it. [ ]: non-standard residue; d: D form. pGlu = O=C1CC[C@@H](C(=O)O)N1
Potency is the fitted concentration of half-maximal effect.

A short description of the experiment: qHTS RealTime-Glo MT Cell Viability Assay in HEK293 cells - 32 hour (AID 1224868). For activity change, negative = cytotoxic: top concentration of the series differs between compounds. Note: nearly all actives have a fitted effect of over 50% in size. To be noted: RealTime-Glo luminescence; series mostly up to 76.8 µM. Put shortly: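 Quantitative high-throughput screen of the Tox21 10K library in HEK293: cells and RealTime-Glo reagents plated together, compound added at 5 h, luminescence monitored through 40 h at 37 C.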
As for `CCCCCCC#CC(=O)OC`, the Potency result was “inactive”.

In the case of `O=C(O)CCSCCC(=O)O`, the Potency entry is “inactive”.

For the molecule `O=Cc1cccc(Br)c1`, the Potency entry is “inactive”.

Regarding `Cc1ccc(C(=O)c2ccc(CC(=O)O)n2C)cc1`, the Potency result was “inactive”.

For the molecule `CCCCCCCCCCCCCCCCCCO`, the Potency entry is “inactive”.

For `CCN(C=O)CC`, the Potency entry was “inactive”.

As for `COc1ccc2cc1Oc1cc3c(cc1OC)CC[N+](C)(C)[C@H]3Cc1ccc(cc1)Oc1c(OC)c(OC)cc3c1[C@@H](C2)[N+](C)(C)CC3`, the Potency entry is “inactive”.

Turning to `Cc1ccc(C(=O)c2ccccc2)cc1`, the Potency entry is “inactive”.

In the case of `CC(C)C[C@@H](N)C(=O)O`, the activity change, negative = cytotoxic was 5.13% [at 15.8 µM].

On to `O=C(O)CC(C(=O)O)S(=O)(=O)O` (configuration not stated), for which the Potency entry was “inactive”.

As to `CC1(C)OC[C@@H](COC(=O)CCc2ccc(OC[C@@H](O)CNCCNC(=O)N3CCOCC3)cc2)O1`, the Potency result was “inactive”.

Consider `CC(CC=O)CC(C)(C)C` (configuration not stated), for which the Potency result is “inactive”.

Consider `NC(CCC(=O)O)C(=O)O` (configuration not stated), for which the Potency result was “inactive”.

`CCOC(=O)C(=O)CCCCCCl`: the Potency entry is “inactive”.

Take `Clc1cc(Cl)cc(Cl)c1`: the Potency result was “inactive”.

With `CO/N=C(\C(=O)N[C@@H]1C(=O)N2C(C(=O)O)=C(CSc3nc(=O)c(O)nn3C)CS[C@H]12)c1csc(N)n1`, the Potency entry was “inactive”.

Turning to `CCNC(=O)[C@@H]1CCCN1C(=O)[C@H](CCCN=C(N)N)NC(=O)[C@H](CC(C)C)NC(=O)CNC(=O)[C@H](Cc1ccc(O)cc1)NC(=O)[C@H](CO)NC(=O)[C@H](Cc1c[nH]c2ccccc12)NC(=O)[C@H](Cc1cnc[nH]1)NC(=O)[C@@H]1CCC(=O)N1` ([pGlu]HWSYGLRP-NHEt), the Potency result was “inactive”.

`CCCO[Si](OCCC)(OCCC)OCCC`: the Potency entry is “inactive”.

As to `CCCCCCCCCCCCSC`, the Potency entry was “inactive”.

Take `CC(C)(C)c1ccc(-c2ccc(C(C)(C)C)cc2)cc1`: the Potency entry was “inactive”.

Turning to `CC(C#N)(CCC(=O)O)N=NC(C)(C#N)CCC(=O)O` (configuration not stated), the Potency result was “inactive”.

For `NCCCC[C@H](N[C@@H](CCc1ccccc1)C(=O)O)C(=O)N1CCC[C@H]1C(=O)O`, the Potency result was “inactive”.

In the case of `CC(=O)Nc1ccc(OCC(O)CNC(C)C)cc1` (configuration not stated), the Potency entry was “inactive”.

As for `CCCCOCCOC(=O)CCCCCCCCC(=O)OCCOCCCC`, the Potency result was “inactive”.

As to `CC(C)C(=O)OC(=O)C(C)C`, the Potency entry was “inactive”.

Take `CCCOC(=O)CC`: the Potency result is “inactive”.

With `COc1cc(C)nc(-n2nc(C)cc2OC)n1`, the Potency result was “inactive”.

As for `O=[N+]([O-])c1ccc(/C=N\O)o1`, the Potency result was “inactive”.

In the case of `[O-][n+]1cccc(CO)c1`, the Potency entry is “inactive”.

On to `CCCCCC(=O)OCCc1ccccc1`, for which the Potency entry was “inactive”.

For the molecule `COc1ccccc1OCC1CNC(=O)O1` (configuration not stated), the Potency result was “inactive”.

Take `CCCCCC(C)N` (configuration not stated): the Potency entry is “inactive”.

Regarding `COC(=O)C1=C(C)NC(C)=C(C(=O)OC(C)C)C1c1cccc2nonc12` (configuration not stated), the Potency was 19 µM (active).

As for `CCC(C(=O)NC(=O)NC(C)=O)c1ccccc1` (configuration not stated), the Potency result was “inactive”.

As to `CC[C@H]1OC(=O)[C@H](C)[C@@H](O[C@H]2C[C@@](C)(OC)[C@@H](O)[C@H](C)O2)[C@H](C)[C@@H](O[C@@H]2O[C@H](C)C[C@H](N(C)C)[C@H]2O)[C@](C)(OC)C[C@@H](C)C(=O)[C@H](C)[C@@H](O)[C@]1(C)O`, the Potency entry is “inactive”.

For the molecule `C=CCOCC(O)CO` (configuration not stated), the Potency entry was “inactive”.

Take `CC(=O)Oc1cccc(C)c1`: the Potency result is “inactive”.
